Reference: PubChem BioAssay (NCATS)
Activity calls are given as the source filed them. No rule for the calls is given here.

Test system: HIV-1 nucleocapsid protein NCp7 (binding to TG oligonucleotide)
Assay: HIV Nucleocapsid (AID 346);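 also: potency is for inhibitors that block NC binding and lower polarization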
Conditions: HIV-1 NC / fluorescein-TGTGTGTG probe, fluorescence polarization
Summary of the method: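 HIV-1 NC (100 nM) binding to fluorescein-labelled ssDNA TG4xF (10 nM) in Hepes pH 7.5, 250mM NaCl, 1uM ZnCl2, TCEP and 2-mercaptoethanol; compounds pin-transferred, 1 hr room temperature, fluorescence polarization read on CCD imager.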
Potency is read from the fitted curve at half-maximal effect.

SMILES	Potency
COCC(=O)N1CCC2(CC1)CN(c1ccc(-c3ccccc3)cc1)C2	> 20 µM (inactive)
CCNc1ncc2nc(-c3ccc(Cl)cc3)c(=O)n(C[C@H]3CCCO3)c2n1	> 4 µM (inactive)
O=c1c(-c2ccccc2)nc2cncnc2n1Cc1ccccc1	> 20 µM (inactive)
Cn1c(=O)c(CCc2ccccc2)nc2cnc(Oc3ccccc3)nc21	> 20 µM (inactive)
Cc1noc(C)c1C(=O)N1CCC2(CCCN(C(=O)Nc3cccc(C#N)c3)C2)CC1	> 20 µM (inactive)
CN(Cc1ccco1)c1cc(-c2ccoc2)ncn1	> 20 µM (inactive)
Cc1cccc(CNc2nc(-c3ccc(C(=O)N(C)C)cc3)nc3ccccc23)c1	> 20 µM (inactive)
COc1ccc(C(=O)N2CCC[C@@]3(CCN(c4cccc(-c5ccccc5)c4)C3)C2)cc1	> 20 µM (inactive)
Cc1nc2cnc(Nc3ccccc3)nc2n(C2CC2)c1=O	> 20 µM (inactive)
O=C(c1cccc(F)c1)N1CCC2(CCCN(Cc3cc(C(F)(F)F)cc(C(F)(F)F)c3)C2)CC1	> 20 µM (inactive)
COC(=O)N1CCC2(CC1)CN(c1ccc(-c3ccccc3)cc1)C2	> 20 µM (inactive)
Cc1ccccc1-c1cncnc1NCCN1CCOCC1	> 20 µM (inactive)
COc1ccccc1-c1nc(N(C)C)c2ccccc2n1	> 20 µM (inactive)
COc1ccc(Oc2ncc3ncc(=O)n(Cc4ccc(F)cc4)c3n2)cc1	> 20 µM (inactive)
O=C(c1ccco1)N1CCC2(CC1)CN(C(c1ccccc1)c1ccccc1)C2	> 20 µM (inactive)
COc1ccccc1-c1cncnc1-n1ccnc1	> 20 µM (inactive)
O=C(c1cnccn1)N1CCC2(CC1)CCN(c1ncccn1)CC2	> 20 µM (inactive)
COc1ccc2[nH]cc(CCNc3ncncc3-c3ccccc3OC)c2c1	> 20 µM (inactive)
COc1ccc(-c2nc3cnc(N(C)C)nc3n(CCC#N)c2=O)cc1	> 20 µM (inactive)
FC(F)(F)c1cc(CN2CCCC3(CCNCC3)C2)cc(C(F)(F)F)c1	> 20 µM (inactive)

SMILES	Potency
O=C(Nc1ccccc1)N1CC2(CCN(C(=O)c3cccc(F)c3)CC2)C1	> 20 µM (inactive)
O=c1c(-c2ccc(F)cc2)nc2cnc(Oc3ccccc3)nc2n1Cc1cccs1	> 20 µM (inactive)
COc1ccccc1CNc1nc(-c2ccc(C(=O)N(C)C)cc2)nc2ccccc12	> 20 µM (inactive)
O=C(c1ccncc1)N1CCC2(CCCN(Cc3nccs3)C2)CC1	> 20 µM (inactive)
Cn1c(=O)c(-c2cccc(C#N)c2)nc2cnc(Oc3ccccc3)nc21	> 20 µM (inactive)
Cn1c(=O)c(-c2cccs2)nc2cnc(Oc3ccccc3)nc21	> 20 µM (inactive)
COCC(=O)N1CCC2(CC1)CCN(c1cccc(-c3ccccc3)c1)CC2	> 20 µM (inactive)
O=C(Oc1ccccc1)N1CCC2(CCCN(c3ccncc3)C2)CC1	> 20 µM (inactive)
O=c1c(-c2cc(F)cc(F)c2)nc2cnc(N3CCOCC3)nc2n1CCc1ccccc1	> 20 µM (inactive)
COCCNc1ncncc1-c1ccccc1OC	> 20 µM (inactive)
CS(=O)(=O)N1CCC[C@@]2(CCN(c3ccccc3)C2)C1	> 20 µM (inactive)
CCNc1ncc2nc(C)c(=O)n(Cc3cccc(OC)c3)c2n1	> 20 µM (inactive)
COc1ccc2[nH]cc(CCNc3ncnc4ccc(-c5ccccc5C#N)cc34)c2c1	> 20 µM (inactive)
COc1ccc(Oc2ncc3nc(-c4ccc(OC)cc4)c(=O)n(C)c3n2)cc1	> 20 µM (inactive)
c1cc(NC2CC2)nc(-c2ccoc2)n1	> 20 µM (inactive)
COc1cccc(-c2ccc3ncnc(N4CCNCC4)c3c2)c1	> 20 µM (inactive)
COc1ccc(Oc2ncc3ncc(=O)n(C4CC4)c3n2)cc1	> 20 µM (inactive)
COCCNc1cc(-c2ccccc2C)ncn1	> 20 µM (inactive)
O=c1c(-c2ccc(Cl)cc2)nc2cnc(N3CCNCC3)nc2n1Cc1cccs1	> 20 µM (inactive)
COc1ccc(NC(=O)N2CC[C@@]3(CCCN(C(=O)c4csnn4)C3)C2)cc1	> 20 µM (inactive)
